Compound activity (PubChem)
GSTO1 counter: inhibitors of recombinant GSTO1, primary screen, counter-screen for RBBP9 inhibitor project, biochemical, fluorescence polarization; activity-based probe fluorescence polarization; 300,000 tested, 1.1% active; inhibition, % at 5.96 µM; Glutathione S-transferase omega-1 (Homo sapiens), P78417;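 active means inhibition above the campaign mean inhibition plus 3 SD, cut at about 35% in these data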;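 further: 0% = GSTO1-1 with DMSO and 100% = wells lacking GSTO1-1 enzyme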
LYPLA1 counter: LYPLA1 inhibitors, primary screen, counter-screen for PME1 inhibitor project, biochemical, fluorescence polarization, FP-Rh probe ABPP. recombinant LYPLA1. inhibition, % at 5.9 µM. 320,000 tested, 0.16% active. AID 2174, 2009;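 active means inhibition above the mean of all tested compounds plus 3 SD, set per campaign, cut at about 14% in these data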;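 further: inhibitors block serine hydrolase probe labeling of LYPLA1 so polarization falls; 0% = enzyme with DMSO and 100% = wells lacking LYPLA1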
Target sequence (O75608 whole entry, looked up): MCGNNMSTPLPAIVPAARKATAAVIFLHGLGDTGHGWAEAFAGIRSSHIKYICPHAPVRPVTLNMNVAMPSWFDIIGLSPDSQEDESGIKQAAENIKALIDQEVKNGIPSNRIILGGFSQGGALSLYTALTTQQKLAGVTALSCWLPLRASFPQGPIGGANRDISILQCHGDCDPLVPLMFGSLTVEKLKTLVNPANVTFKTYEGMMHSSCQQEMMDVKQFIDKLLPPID
LYPLA2 counter: LYPLA2 inhibitors, primary screen, counter-screen for PME1 inhibitor project, biochemical, fluorescence polarization, FP-Rh probe ABPP | Acyl-protein thioesterase 2 (Homo sapiens), O95372 | recombinant LYPLA2 | inhibition, % at 5.9 µM | 320,000 tested, 0.38% active | AID 2177, 2009;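 active means inhibition above the screen-wide mean plus 3 SD, limit set per campaign, cut at about 26% in these data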;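 further: 0% = LYPLA2 with DMSO and 100% = wells lacking LYPLA2 enzyme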
Fam108B inh: mouse Fam108B serine hydrolase inhibitors, primary screen, counter-screen for RBBP9 inhibitor project, biochemical, fluorescence polarization; recombinant Fam108B, FP-Rh probe fluorescence polarization; inhibition, % at 9.51 µM; 300,000 tested, 0.33% active; AID 1947, 2009;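 active means inhibition above the screen mean inhibition plus 3 SD, computed separately per campaign, cut at about 18% in these data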;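 further: inhibitors lower polarization as less probe binds the enzyme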
PAD4 FP inh: human PAD4 inhibitors, primary screen, biochemical, fluorescence polarization, 1536-well format | recombinant PAD4, RCA probe fluorescence polarization | Protein-arginine deiminase type-4 (Homo sapiens), Q9UM07 | AID 485272, 2010 | 330,000 tested, 0.41% active | inhibition, % at 6.36 µM;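 active means percent inhibition above a cutoff equal to the mean of all tested compounds plus 3 SD, cut at about 15% in these data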;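 further: 0% = PAD4 with RCA probe and DMSO and 100% = probe without PAD4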
PME-1 primary: PME-1 inhibitors via competitive probe labeling, primary screen, biochemical, fluorescence polarization, FP-Rh probe, HTS. recombinant PME-1. inhibition, % at 5.9 µM. 320,000 tested, 0.53% active;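 active means inhibition above the campaign mean of all compounds plus 3 SD, cut at about 26% in these data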;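 further: competitive labeling of PME-1 active site by serine hydrolase directed probe; 0% = PME-1 with DMSO and 100% = wells lacking PME-1 enzyme; inhibitors block probe labeling so polarization falls and inhibition rises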
Target sequence (Q9Y570 whole entry, looked up): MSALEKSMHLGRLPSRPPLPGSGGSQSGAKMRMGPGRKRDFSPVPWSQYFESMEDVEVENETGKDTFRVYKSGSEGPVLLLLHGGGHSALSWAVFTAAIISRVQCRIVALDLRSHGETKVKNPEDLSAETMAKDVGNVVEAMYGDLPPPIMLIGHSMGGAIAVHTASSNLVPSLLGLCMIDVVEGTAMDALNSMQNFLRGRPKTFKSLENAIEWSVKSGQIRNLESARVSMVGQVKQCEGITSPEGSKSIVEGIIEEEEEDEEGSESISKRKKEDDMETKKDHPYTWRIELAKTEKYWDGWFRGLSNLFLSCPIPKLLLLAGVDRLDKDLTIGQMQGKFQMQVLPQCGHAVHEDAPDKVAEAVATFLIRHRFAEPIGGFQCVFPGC
LYPLA2 confirm: LYPLA2 inhibitors, retest, confirmation, counter-screen for PME1 inhibitor project, biochemical, fluorescence polarization, FP-Rh probe ABPP. shares compounds with LYPLA2 counter. recombinant LYPLA2. inhibition, % at 5.9 µM. 1,100 tested, 72% active;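 active means mean inhibition across replicates above the hit cutoff set in the primary screen, cut at about 26% in these data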;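 further: blocked labeling of the enzyme by serine hydrolase FP-Rh probe lowers polarization; 0% = enzyme with DMSO and 100% = wells lacking LYPLA2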
* marks the source's active call; other numbers are inactive results. In the library only some 1.7% were active in any assay of this set; here they are far more common.

Results for CCCCC[C@@H]1C=C(C(=O)O)[C@H](c2ccc(Br)cc2)N1S(=O)(=O)c1ccc(C)cc1 ?
PAD4 FP inh: -4

How did O=C(O)C1Nc2c(O)cc(Cl)c([N+](=O)[O-])c2C2C=CCC12 (centres undefined) do in these assays?
GSTO1 counter: 57*; LYPLA1 counter: -14; LYPLA2 counter: 35*; Fam108B inh: 79*; PAD4 FP inh: -4; PME-1 primary: 11; LYPLA2 confirm: -2

How did Nc1c(C(=O)Nc2ccccc2F)sc2nc(-c3cccnc3)ccc12 do in these assays?
GSTO1 counter: -2; LYPLA1 counter: -6; LYPLA2 counter: -9; Fam108B inh: -8; PAD4 FP inh: 5; PME-1 primary: 11

How did N#C/C(=C\c1ccc(OCc2ccc(C(=O)O)cc2)cc1)C(=O)NCc1ccccc1 do in these assays?
GSTO1 counter: -17; LYPLA1 counter: 6; LYPLA2 counter: 40*; Fam108B inh: -2; PAD4 FP inh: 2; PME-1 primary: -1; LYPLA2 confirm: 33*

What do the screens show for `Clc1ccc(Oc2cccc(/C=N/n3cnnc3)c2)cc1`?
GSTO1 counter: 13; LYPLA1 counter: 9; LYPLA2 counter: 37*; Fam108B inh: -3; PAD4 FP inh: 7; PME-1 primary: 3; LYPLA2 confirm: 32*

Results for Cc1ccc(-c2nc(C3CCN(S(C)(=O)=O)CC3)no2)cc1 ?
GSTO1 counter: 8; LYPLA1 counter: 1; LYPLA2 counter: 4; Fam108B inh: 3; PAD4 FP inh: 0; PME-1 primary: 10

How did CCOC(=O)Cc1csc(NC(=O)CN2CCOCC2)n1 do in these assays?
GSTO1 counter: 4; LYPLA1 counter: -4; LYPLA2 counter: -4; Fam108B inh: -3; PAD4 FP inh: -1; PME-1 primary: -11

What do the screens show for `COc1ccc(/C=C/C(=O)N2CCN(C)CC2)cc1S(=O)(=O)N1CCCCC1`?
GSTO1 counter: 5; LYPLA1 counter: -1; LYPLA2 counter: -8; Fam108B inh: -6; PAD4 FP inh: -5; PME-1 primary: -10

Results for COc1c(OC2OC(C(=O)O)C(O)C(O)C2O)cc(O)c2c(=O)cc(-c3ccccc3)oc12 (centres undefined) ?
GSTO1 counter: 12; LYPLA1 counter: -4; LYPLA2 counter: -1; Fam108B inh: 3; PAD4 FP inh: 0; PME-1 primary: -4

What do the screens show for `CCNc1nc(NC(C)C)nc(N(C#N)CCOc2ccc(Cl)cc2Cl)n1`?
GSTO1 counter: 0; LYPLA1 counter: -4; LYPLA2 counter: -1; Fam108B inh: -7; PAD4 FP inh: -4; PME-1 primary: 8

What do the screens show for `CC(=O)N1N=C(c2ccc(Cl)cc2)CC1c1ccco1` (centres undefined)?
GSTO1 counter: 14; LYPLA1 counter: 0; LYPLA2 counter: 5; Fam108B inh: 2; PAD4 FP inh: 3; PME-1 primary: -2

Results for CC1CN(C(=O)CCNS(=O)(=O)c2ccc(Br)cc2)CC(C)O1 (centres undefined) ?
GSTO1 counter: 1; LYPLA1 counter: 2; LYPLA2 counter: 2; Fam108B inh: -4; PAD4 FP inh: -2; PME-1 primary: -7

Results for O=[N+]([O-])c1ccc(N/N=C/c2ccc[nH]2)cc1 ?
GSTO1 counter: -12; LYPLA1 counter: -11; LYPLA2 counter: 3; Fam108B inh: 12; PAD4 FP inh: -6; PME-1 primary: 24

What do the screens show for `CCCCCn1c(C(C)NC(=O)CCC)nc2ccccc21` (centres undefined)?
GSTO1 counter: 9; LYPLA1 counter: 2; LYPLA2 counter: 4; Fam108B inh: 1; PAD4 FP inh: 0; PME-1 primary: -6

Results for O=C(CCNS(=O)(=O)c1cccs1)N1CCN(c2cccc(C(F)(F)F)c2)CC1 ?
LYPLA1 counter: 5; LYPLA2 counter: 37*; PAD4 FP inh: -1; PME-1 primary: 2; LYPLA2 confirm: 28*

How did O=[N+]([O-])c1ccc(CN2CCOCCOCCN(Cc3ccc([N+](=O)[O-])cc3)CCOCC2)cc1 do in these assays?
GSTO1 counter: -2; LYPLA1 counter: 1; LYPLA2 counter: 37*; Fam108B inh: 1; PAD4 FP inh: -1; PME-1 primary: 1; LYPLA2 confirm: 22

How did COc1cc(OC)c(NC(=O)c2ccccc2F)cc1Cl do in these assays?
GSTO1 counter: 5; LYPLA1 counter: -3; LYPLA2 counter: 1; Fam108B inh: -4; PAD4 FP inh: -5; PME-1 primary: 0

Results for CN1CCN(CCCNC(=O)c2ccc3c(=O)n(CCc4ccccc4)c(=O)[nH]c3c2)CC1 ?
GSTO1 counter: 1; LYPLA1 counter: -4; LYPLA2 counter: 29*; Fam108B inh: 0; PAD4 FP inh: -3; PME-1 primary: 0; LYPLA2 confirm: 1

What do the screens show for `Cc1c(NC(=O)/C=C/c2cn(-c3ccccc3)nc2-c2ccc(F)cc2)c(=O)n(-c2ccccc2)n1C`?
GSTO1 counter: -4; LYPLA1 counter: -8; LYPLA2 counter: 31*; Fam108B inh: -7; PAD4 FP inh: -1; PME-1 primary: -6; LYPLA2 confirm: 30*

Results for CN(CC(=O)NCc1ccco1)S(=O)(=O)c1ccc(F)cc1 ?
GSTO1 counter: 2; LYPLA1 counter: 2; LYPLA2 counter: -4; Fam108B inh: -2; PAD4 FP inh: -2; PME-1 primary: 4

Results for Cc1coc2c1C(=O)C(=O)c1c-2ccc2c1CCCC2(C)C ?
GSTO1 counter: 28; LYPLA1 counter: 5; LYPLA2 counter: 35*; Fam108B inh: 8; PAD4 FP inh: -1; PME-1 primary: 8; LYPLA2 confirm: 56*

What do the screens show for `COC/C=C/C1=CC2=CC(=O)C(C)(OC(=O)c3cccs3)C(=O)C2=CO1` (centres undefined)?
GSTO1 counter: 10; LYPLA1 counter: -3; LYPLA2 counter: -6; Fam108B inh: 3; PAD4 FP inh: 6; PME-1 primary: -2

What do the screens show for `O=[N+]([O-])c1c(Nc2cccc(O)c2)cc(Cl)c2nonc12`?
GSTO1 counter: 5; LYPLA1 counter: 0; LYPLA2 counter: 47*; Fam108B inh: 2; PAD4 FP inh: 3; PME-1 primary: 13; LYPLA2 confirm: 51*

Results for COc1cc(SC)ccc1C(=O)N1CCN(S(=O)(=O)/C=C/c2ccccc2)CC1 ?
LYPLA1 counter: -2; LYPLA2 counter: 3; PAD4 FP inh: 2; PME-1 primary: 10
